This note sets out measurements from PubChem BioAssay AID540276 (National Center for Advancing Translational Sciences (NCATS), 2011).

Out of some 300,000 compounds screened, about 5,400 (1.8%) were called active. Roughly 28% stayed inconclusive and do not appear here. The sample as a whole holds a higher share of actives than the screen did. Unmarked numbers belong to inactive results. The call rests on the fitted dose curve; tested in HEK293 cells.
On the % scale 0 is the no-effect control and ±100 the full control effect; potency means the concentration at half of the fitted maximal effect.

This test is described as follows: qHTS for inhibitors of binding or entry into cells for Marburg Virus. Conditions: Marburg virus pseudotyped entry inhibition, cell reporter; series mostly up to 37.8 µM; activity change, negative = inhibition: at the top concentration.
`CC(C)C(=O)OCC(=O)Nc1ccc2c(c1)CCC2`: the “activity change, negative = inhibition” value is -11% [at 46.1 µM]. The same measure, in the same setting: in the case of `Cc1ccc(NC(=O)C(C)OC(=O)C2CC3CCCC(C2)C3=O)cc1S(=O)(=O)N1CCOCC1` (stereo not given) it was 19.8%; in that of `Cc1cccc(NC(=O)c2cccnc2Cl)n1`, 4.02% [at 46.1 µM]. In the case of `c1ccc2cc3c(NCCN4CCOCC4)ccnc3cc2c1`, the Potency is 3.66 µM (active).

Regarding `CCc1c(C)sc(NC(=O)/C=C/c2ccc3c(c2)OCO3)c1C(=O)OC`, the “activity change, negative = inhibition” value was -15.3%.

Take `Cc1nc(-c2ccc(F)cc2)c(CC(=O)Nc2cc(S(=O)(=O)N3CCCCC3)ccc2C)s1`: the “activity change, negative = inhibition” value was -29.3% [at 46.1 µM].

Turning to `CCOC(=O)c1ccc(NC(=O)CS(=O)(=O)c2cn(CC)c3ccccc23)cc1`, the Potency is 8.2 µM (active).

Take `O=C(CN1CCCCCC1)N1c2ccccc2Sc2ccc(C(F)(F)F)cc21`: the Potency is 18.3 µM (active).

On to `O=C(Nc1ccc(-n2cccn2)cc1)C1CCN(Cc2ccsc2)CC1`, for which the “activity change, negative = inhibition” value is -21%. On the same count and under the same terms, then `CC(OC(=O)c1ccc(-n2cnnn2)cc1)C(=O)NCc1ccccc1` (stereo not given), with -25% [at 46.1 µM]. On the same count and under the same terms, in the case of `N#CCCN(C(=O)COC(=O)c1ccc2c(c1)OCCO2)c1ccccc1` it was -14.4% [at 46.1 µM]; in that of `COc1ccccc1C(=O)N(C1=NC(C)CS1)c1ccc(Cl)cc1` (stereo not given), -6.31% [at 46.1 µM]; in that of `COC1C(CO)OC(n2cnc3c(=S)nc(N)[nH]c32)C1O` (stereo not given), 21%. Take `CC(C=Cc1ccccc1)=NNS(=O)(=O)c1ccc([N+](=O)[O-])cc1`: the “activity change, negative = inhibition” value was 5.6% [at 46.1 µM]. As to `Cc1cc(Br)ccc1NC(=O)c1cnc(N2CCN(c3ccccn3)CC2)c2ccccc12`, the Potency is 9.2 µM (active).

In the case of `COc1ccc(CNC(=O)COC(=O)C2=Cc3ccccc3OC2)cc1`, the “activity change, negative = inhibition” value was -0.272% [at 46.1 µM]. For `COc1ccc(CCNC(=O)C(Sc2ccccn2)c2ccccc2)cc1OC` (stereo not given), the “activity change, negative = inhibition” value is -0.361%. With `Cc1nn2c3cc(N4CCOCC4)ccc3nc2c2ccccc12`, the “activity change, negative = inhibition” value was -9.17%. With `CCN1CCN(c2nc(Nc3cccc(F)c3)nc(N)c2[N+](=O)[O-])CC1`, the Potency is 12.6 µM (active). As to `O=C1c2cccc3c([N+](=O)[O-])ccc(c23)C(=O)N1CC1CCCO1` (stereo not given), the Potency is 23.1 µM (active).

In the case of `CC(C)(C)c1cc(C(=O)NN)n(Cc2ccc(Cl)cc2Cl)n1`, the Potency was 11.2 µM (active). With `Cc1ccc(C)c(C(C)NC(=O)C2CCCO2)c1` (stereo not given), the “activity change, negative = inhibition” value is -16.9% [at 46.1 µM]. On to `COCCOC(=O)C1=C(C)OC(N)=C(C#N)[C@H]1c1ccco1`, for which the “activity change, negative = inhibition” value was -2.4%. The same measure, in the same setting: then `CC(CN1CCCCC1)c1ccccc1` (stereo not given), with 13.2%.

For the compound `COc1ccc(CC(=O)NC(C)c2ccc(Cl)c(Cl)c2)cc1S(=O)(=O)N1CCOCC1` (stereo not given), the “activity change, negative = inhibition” value was -3.28%.

As for `O=C(CSC(=S)N1CCOCC1)c1ccccc1`, the Potency was 7.31 µM (active). Turning to `CC(Nc1ccc([N+](=O)[O-])cc1[N+](=O)[O-])c1ccccc1` (stereo not given), the “activity change, negative = inhibition” value was -12.3%. On the same count and under the same terms, then `COc1ccc(Cc2nnc(SCC(=O)Nc3ccc(C)c(C)c3)o2)cc1OC`, with 0.182% [at 46.1 µM]; and `CCOc1ccc(-n2c(SCC(=O)Nc3cc(C(=O)O)ccc3Cl)nc3ccccc3c2=O)cc1`, with 21.7% [at 46.1 µM]. The same measure, in the same setting: then `COCCN1C(=O)N(c2ccc(Cl)cc2)C(=O)C1CC(=O)Nc1cc(OC)cc(OC)c1` (stereo not given), with -6.26%; and `Cc1ccc2nc(SCC(=O)N3CCN(c4ccccc4)CC3)nc(=O)n2c1`, with 20.2% [at 46.1 µM].

As to `CCOc1cccc(NC(=O)Cn2nc(-c3ccc4c(c3)OCCO4)ccc2=O)c1`, the “activity change, negative = inhibition” value is 9.43%.

For the compound `CCOC(=O)c1ccc(N2C(=O)c3n[nH]c(-c4ccco4)c3C2c2ccc(O)cc2)cc1` (stereo not given), the Potency is 11.2 µM (active). As for `O=C(CSc1nc(C2CC2)nc2ccccc12)Nc1cccc(O)c1`, the “activity change, negative = inhibition” value is -15.4% [at 46.1 µM].

On to `COc1ccc(C(=O)Nc2ccccc2C(=O)N2CCN(c3ccccc3)CC2)cc1`, for which the “activity change, negative = inhibition” value was 3.79%. For `CC(=O)OC[C@H]1O[C@H](C/C=N/OC[C@@H](O)COCc2ccco2)C=C[C@@H]1OC(C)=O`, the “activity change, negative = inhibition” value is 0.658% [at 14.2 µM]. In the case of `Cc1ccc(OCc2nnc(SC3CCc4ccccc4C3=O)n2C)cc1` (stereo not given), the “activity change, negative = inhibition” value was 11.2%. Still for that read-out and setting: then `CCN(CC(=O)Nc1cc(Cl)ccc1C)C(=O)CSCc1ccccc1`, with -23.3%.

Take `CCN(CC)CCNc1ccc(Cl)cc1[N+](=O)[O-]`: the “activity change, negative = inhibition” value is 2.68%.

Consider `COC(=O)C/C=C/[C@@H](C)[C@@H](/C=N/OC[C@@H](O)[C@H]1O[C@@H]2OC(C)(C)O[C@@H]2[C@H]1O)OC`, for which the “activity change, negative = inhibition” value was 21.9% [at 14.2 µM]. For `COc1ccc(CCNC(=O)C(=O)NCC2OCCN2S(=O)(=O)c2cccs2)cc1OC` (stereo not given), the “activity change, negative = inhibition” value is 21.7%. Still for that read-out and setting: in the case of `Cn1c(=O)c2c(O)c(C=NCC3CCCCC3)c(=O)n(C)c2n(C)c1=O` it was 4.39% [at 46.1 µM].

As to `CCN(CC)c1ccc(/C=N/Nc2nc(C)cc(C)n2)c(O)c1`, the Potency is 6.51 µM (active). On to `CC(NC(=O)c1ccccc1)C(=O)OCC(=O)Nc1cccc(S(=O)(=O)N2CCCC2)c1` (stereo not given), for which the “activity change, negative = inhibition” value is -30.3%. For the compound `COc1cccc([C@@H]2Oc3ccc(OC)cc3C(=O)[C@@H]2OC(=O)Nc2cc(OC)c(OC)c(OC)c2)c1`, the “activity change, negative = inhibition” value is 12.9% [at 14.2 µM]. Still for that read-out and setting: then `CCOc1ccc(CN2CCNC(=O)C2CC(=O)NCCCC2CCCC2)cc1` (stereo not given), with 10.3%; and `COc1cccc(CNS(=O)(=O)c2ccc3c(c2)CC(C)N3C(C)=O)c1` (stereo not given), with -18.3% [at 46.1 µM]. Consider `O=C(O)c1ccc(/C=N/Nc2nc(N3CCCCC3)nc(N3CCCCC3)n2)cc1`, for which the “activity change, negative = inhibition” value is 16% [at 46.1 µM]. Turning to `Cc1cc(NC(=O)CSc2nnnn2-c2ccc(F)cc2)no1`, the “activity change, negative = inhibition” value is 2.91% [at 46.1 µM].

Consider `O=C(c1ccccc1)c1ccc(OCC(O)CN2CCCC2)cc1` (stereo not given), for which the “activity change, negative = inhibition” value is -24% [at 46.1 µM]. On to `COc1ccc(OC)c(NC(=O)CN2CCN(C(=O)c3ccco3)CC2)c1`, for which the Potency result is “inactive”.

Consider `O=C(CCn1nnnc1CN1CCOCC1)N1CCC(c2ccccc2Cl)C1` (stereo not given), for which the “activity change, negative = inhibition” value was -5.89%. Still for that read-out and setting: in the case of `Cc1cccc(-n2c(SCC(N)=O)nc3c(oc4ccccc43)c2=O)c1` it was -0.67% [at 46.1 µM]; in that of `O=C(Cc1cccs1)N1CCCC(c2nc(-c3ccc(S(=O)(=O)N4CCCC4)cc3)no2)C1` (stereo not given), -24.4%. The same measure, in the same setting: in the case of `CCOC(=O)CCC(NC(=O)c1ccc(CNc2nc3cc(C(F)(F)F)ccc3nc2C(=O)OCC)cc1)C(=O)OCC` (stereo not given) it was 6.18%; in that of `CCN(c1ccccc1)S(=O)(=O)c1cc(C(=O)NCc2ccccn2)ccc1C`, 13.3%. On the same count and under the same terms, then `Clc1ccc(CN2CCCCCC2)cc1Cl`, with 1.88%.

Turning to `c1ccc(C(CN2CCCCC2)c2ccccc2)cc1`, the “activity change, negative = inhibition” value is -13.7%. For the compound `CC(=O)OC1C2(CC3N4C(=O)C5(CO)SSC4(CC31O)C(=O)N5C)OC(C)C(C)(C)C2=O` (stereo not given), the Potency was 1.41 µM (active). For `CN1CCC[C@@H]1CCO[C@](C)(c1ccccc1)c1ccc(Cl)cc1`, the Potency was 9.2 µM (active). Take `O=C(Cn1ccc2cc(S(=O)(=O)N3CCCC3)ccc21)NCc1ccccc1`: the “activity change, negative = inhibition” value was -13.9% [at 46.1 µM]. On the same count and under the same terms, in the case of `Cc1ccc(C)c(NC(=O)COC(=O)c2nn(C)c(=O)c3ccccc23)c1` it was 11.2%. For `COc1ccc(-c2ccc(Nc3ccc(S(=O)(=O)N4CCCC4)cc3)nn2)cc1OC`, the Potency is 14.6 µM (active). `COc1cc(SC)ccc1C(=O)Nc1cc(C)ccn1`: the Potency was 14.6 µM (active).

For the compound `COc1ccc(/C=N/NC(=O)c2ccc3c(c2)OCCO3)c(OC)c1`, the “activity change, negative = inhibition” value was -0.257%. Regarding `CCN1CCN(Cc2c(O)ccc3oc(C)c(C(=O)Nc4ccc(C)cc4C)c23)CC1`, the “activity change, negative = inhibition” value is 10.7% [at 46.1 µM]. As to `Oc1cccc(CCc2ccccn2)c1`, the “activity change, negative = inhibition” value is 5.63%.

Take `COc1ccccc1OCC(O)CN1CCOCC1` (stereo not given): the “activity change, negative = inhibition” value is -0.819%.

For `CC1CN(C(=O)CCC(=O)NCCCN2CCC(Cc3ccccc3)CC2)c2cc(Cl)ccc2O1` (stereo not given), the Potency was 11.2 µM (active). On the same count and under the same terms, then `COCCn1cnc2c1c(=O)n(Cc1ccc(Br)cc1)c(=O)n2Cc1ccccc1`, with “inactive”.
